MEKK3 PB1 HTS: raises or lowers MEK5 binding to the human MEKK3 PB1 domain. bead-based flow cytometry, Alexa488-MEK5 binding to MEKK3; actives lie on both sides; 0 = blocked by unlabeled MEK5, 100 = vehicle. binding response (% of control), % at 10 µM. actives 1.4% (n = 290,000). AID 1529;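 active = binding response more than 3 SD above or below the average of its plate-row segment, actives on both sides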;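 note: Alexa488 bead fluorescence after subtracting the streptavidin-only scavenger bead signal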
GRK2 inh: blocks RNA aptamer binding to human GRK2; P25098; bead flow cytometry, FAM-aptamer displacement from GRK2; inhibition of aptamer binding, % at 10 µM; actives 0.59% (n = 330,000);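 active = inhibition of aptamer binding above 40%, roughly 3 SD of noise, on plates passing a quality check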;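 note: median bead fluorescence of bound FAM aptamer so fluorescent compounds give negative values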
Target sequence (P25098 whole entry, looked up): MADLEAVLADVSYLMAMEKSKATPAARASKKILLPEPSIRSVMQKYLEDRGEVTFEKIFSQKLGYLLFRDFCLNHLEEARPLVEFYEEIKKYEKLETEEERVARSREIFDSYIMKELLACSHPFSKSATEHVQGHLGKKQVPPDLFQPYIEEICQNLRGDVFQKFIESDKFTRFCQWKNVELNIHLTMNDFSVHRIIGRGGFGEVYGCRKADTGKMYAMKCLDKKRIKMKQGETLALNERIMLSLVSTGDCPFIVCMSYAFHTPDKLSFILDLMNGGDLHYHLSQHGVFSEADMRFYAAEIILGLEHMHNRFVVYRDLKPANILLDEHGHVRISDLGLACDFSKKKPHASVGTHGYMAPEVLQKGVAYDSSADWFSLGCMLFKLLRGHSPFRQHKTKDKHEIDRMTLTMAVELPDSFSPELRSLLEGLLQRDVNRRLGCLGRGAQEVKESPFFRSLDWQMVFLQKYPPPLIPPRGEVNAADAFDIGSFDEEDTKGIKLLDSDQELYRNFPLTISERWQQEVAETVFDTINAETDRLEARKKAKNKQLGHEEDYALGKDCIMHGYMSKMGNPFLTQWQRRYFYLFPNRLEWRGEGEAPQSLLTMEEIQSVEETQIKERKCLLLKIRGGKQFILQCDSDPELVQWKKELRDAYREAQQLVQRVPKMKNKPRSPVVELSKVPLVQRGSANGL
MEKK2mut PB1 HTS: signal of MEK5 binding to mutant human MEKK2 PB1 domain. AID 1530. actives 0.35% (n = 290,000). percent response, % at 10 µM. bead flow cytometry, Alexa488-MEK5 binding to MEKK2 mutant; in the data active = percent response above about 24%, passing the limit was not always enough
MEKK2 WT-MEK5: raises or lowers MEK5 binding to wildtype human MEKK2 PB1 domain | bead flow cytometry, Alexa488-MEK5 binding to MEKK2 WT; actives lie on both sides | Q9Y2U5 | binding response (% of control), % at 10 µM | AID 1531 | actives 1.1% (n = 290,000); in the data active = binding response below about 67% or above about 130%
MEKK2wt confirm: raises or lowers MEK5 binding to wildtype human MEKK2, retest | actives 2.4% (n = 5,900) | shares compounds with MEKK3 PB1 HTS | binding response (% of control), % at 10 µM | bead flow cytometry, Alexa488-MEK5 binding to MEKK2 WT; actives lie on both sides | AID 1892; in the data active = binding response below about 16% or above about 210%; inactive = in between
MEKK2mut confirm: signal of MEK5 binding to mutant human MEKK2, retest; shares compounds with MEKK3 PB1 HTS; bead flow cytometry, Alexa488-MEK5 binding to MEKK2 mutant; percent response, % at 10 µM; actives 2% (n = 5,900); in the data active = percent response mostly above about 71%, no sharp cut-off; inactive = mostly below about 38%;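 note: higher means compound restores mutant binding toward wildtype level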
MEKK3 confirm: MEKK3-MEK5 PB1 inhibition, single concentration confirmation. actives 1.8% (n = 5,900). bead flow cytometry, Alexa488-MEK5 binding to MEKK3; stronger effect = lower value. binding response (% of control), % at 10 µM. shares compounds with MEKK3 PB1 HTS;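 active = binding response below 72% of control, or above a set upper limit, though filed actives all read lower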;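 note: 100% = DMSO only wells and 0% = binding blocked by excess unlabeled MEK5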
The depositor's hits bear a star; x = no result given; ! = not confirmed by another sample; [ ] = remark or other dose. Sampled rows, rich in hits. Any-hit rate of the full collection: about 2.5%.

SMILES	MEKK3 PB1 HTS	GRK2 inh	MEKK2mut PB1 HTS	MEKK2 WT-MEK5	MEKK2wt confirm	MEKK2mut confirm	MEKK3 confirm
ON1C2CCCCC2N(O)C1c1ccccc1 (stereo not drawn)	22.0*[inhibitor]	1.0	-33.0	33.0*[inhibitor]	103.0	3.0	103.0
CCN(C(=O)Oc1ccccc1)c1ccc(C(O)(C(=O)OC)C(F)(F)F)cc1 (stereo not drawn)	95.0	3.0	-1.0	99.0	x	x	x
COC(=O)C1=C(c2cccc(OCc3ccccc3)c2)C[C@@H]2CC[C@H]1N2C(=O)NCCN1CCOCC1	x	0.0	x	x	x	x	x
Cn1c(O)c(/C=C2\C=Nc3ccccc32)c(=O)n(C)c1=O	106.0	1.0	6.0	105.0	x	x	x
Cc1cccc2c1=NC(=O)/C(=C/c1c(O)[nH]c(=O)[nH]c1=O)C=2	147.0*	0.0	-1.0	101.0	97.0	-7.0	96.0
O=C1NC(=O)N(Cc2ccc(F)cc2)C(=O)/C1=C\c1ccc(N2CCCC2)cc1	93.0	0.0	10.0	18.0*	x	x	x
Cc1cc(C)n(-c2ccc(NN=C(C#N)C#N)cc2)n1	40.0*[inhibitor]	0.0	-57.0	43.0*[inhibitor]	94.0	-5.0	90.0
CC/C(=N\NC(=O)Nc1ccccc1)c1c(O)n(Cc2ccccc2)c(=O)[nH]c1=O	132.0*	1.0	27.0	118.0	94.0	0.0	101.0
N[C@@H](CCl)C(=O)O	99.0	3.0	3.0	104.0	x	x	x
C[C@]12CC[C@H](O)CC1=CC(=O)C1C2CC[C@]2(C)C(=O)[C@H](O)CC12 (stereo partly drawn)	x	0.0	x	x	x	x	x
CCN(CC)c1ccc(N=Cc2c(O)n(-c3ccccc3)c(=O)[nH]c2=O)cc1	96.0	100.0*	-9.0	100.0	x	x	x
Nc1ccc2c(c1)Cc1ccccc1-2	133.0*	0.0	0.0	107.0	101.0	-1.0	100.0
COC(=O)C1=C(c2ccc(-c3ccccc3)c(F)c2)C[C@@H]2CC[C@H]1N2C(=O)NCc1cccc2ccccc12	x	5.0	x	x	x	x	x
CCN(CC)C(=O)c1ccc(NC(=O)CN2CCc3cc(OC)c(OC)cc3C2)cc1	98.0	0.0	2.0	101.0	x	x	x
Cc1nc2c(-c3ccccc3)c(C)nn2c(C)c1CCC(=O)N1CCC2(CC1)OCCO2	44.0*[inhibitor]	2.0	-29.0	101.0	106.0	0.0	100.0
Cc1nn(Cc2c(Cl)cccc2Cl)c(Cl)c1C(=O)O	102.0	0.0	4.0	-4.0*	x	x	x
Oc1c(Cl)c(Cl)c(Cl)c(Cl)c1Cl	111.0	0.0	4.0	114.0	x	x	x
CC(C)OCCCNC(=O)c1c(N)n(CC2CCCO2)c2nc3ccccc3nc12 (stereo not drawn)	106.0	4.0	5.0	99.0	x	x	x
c1ccc2nc(OCCN3CC3)ccc2c1	108.0	0.0	32.0*	181.0*	135.0	15.0	103.0
NC(N)=N/N=C/c1cn(-c2ccccc2)nc1-c1cccs1	103.0	0.0	27.0	184.0*	x	x	x
CCN1CCN(CC(=O)c2c(C)n(Cc3ccccc3)c3ccc(OC)cc23)CC1	105.0	0.0	7.0	128.0	x	x	x
COc1ccc2[nH]cc(C3=CCNCC3)c2c1	109.0	0.0	174.0*	182.0*	123.0	-18.0	98.0
OC(c1ccccc1)(c1ccccc1)C1CCNCC1	101.0	0.0	9.0	136.0*	105.0	7.0	101.0
COC(=O)C1=C(c2ccccc2OCc2ccccc2)C[C@@H]2CC[C@H]1N2C(=O)NCc1ccc([N+](=O)[O-])cc1	x	1.0	x	x	x	x	x
CN(C)[C@@H]1C(=O)C(C(N)=O)=C(O)[C@@]2(O)C(=O)C3=C(O)c4c(O)cccc4[C@@](C)(O)[C@H]3[C@H](O)[C@@H]12	90.0	57.0*!	-3.0	97.0	x	x	x
SMILES	MEKK3 PB1 HTS	GRK2 inh	MEKK2mut PB1 HTS	MEKK2 WT-MEK5	MEKK2wt confirm	MEKK2mut confirm	MEKK3 confirm
c1ccc2c(CN3CCN(C4CCCCC4)CC3)c[nH]c2c1	114.0	0.0	44.0*	168.0*	167.0	50.0	105.0
CC(=O)c1cn(CC(=O)NCCc2c[nH]c3ccccc23)c2ccccc12	97.0	0.0	3.0	103.0	x	x	x
CC(C)OP(=O)(OC(C)C)C(O)c1ccc(Br)cc1 (stereo not drawn)	149.0*	0.0	-1.0	108.0	105.0	2.0	104.0
COC(=O)C1=C(c2ccc(C(C)=O)cc2)C[C@@H]2CC[C@H]1N2C(=O)N1CCC(O)(c2ccc(Cl)cc2)CC1	x	4.0	x	x	x	x	x
COC(=O)N(c1ccccc1)P(=O)(Oc1ccccc1)Oc1ccccc1	101.0	3.0	1.0	102.0	x	x	x
COc1ccccc1C1CC2CCC(C1OC(C)=O)N2Cc1ccccc1 (stereo not drawn)	86.0	0.0	-2.0	97.0	x	x	x
CCOc1ccc(C(C)=O)cc1Cn1ccsc1=N	104.0	0.0	23.0	145.0*	x	x	x
O=c1[nH]c(O)c(C=Nc2ccccc2[N+](=O)[O-])c(=O)[nH]1	84.0	58.0*	-2.0	91.0	x	x	x
CNCC[C@@H](Oc1ccc(C(F)(F)F)cc1)c1ccccc1	x	0.0	x	x	x	x	x
Cc1nn(Cc2ccccc2Cl)c(Cl)c1C(=O)O	100.0	1.0	-2.0	100.0	x	x	x
Fc1ccc(CCNCc2cccc(Cl)c2)cc1	75.0*[inhibitor]	0.0	-7.0	93.0	111.0	18.0	105.0
COc1cccc(CNCCc2ccc(F)cc2)c1	96.0	1.0	5.0	98.0	x	x	x
CCOC(=O)c1c(-n2c(C)cc(/C=C3/C(=O)NC(=O)N(CC)C3=O)c2C)sc2c1CCCC2	102.0	1.0	2.0	88.0	x	x	x
Cn1c(CN2CCN(C(=O)COc3ccccc3)CC2)nc2cc([N+](=O)[O-])ccc21	152.0*	0.0	0.0	106.0	98.0	-2.0	102.0
COc1ccc(CC(C)NCCC(c2ccccc2)c2ccccc2)cc1 (stereo not drawn)	111.0	0.0	28.0*	171.0*	120.0	8.0	103.0
NC(Cc1cc(O)c(O)cc1O)C(=O)O (stereo not drawn)	x	71.0*	x	x	x	x	x
O=C1NC(=S)N(c2ccccc2)C(=O)/C1=C/c1ccco1	106.0	43.0*	2.0	105.0	x	x	x
C/C(=N\NC(=O)c1ccccc1)c1c(O)n(Cc2ccccc2)c(=O)[nH]c1=O	101.0	4.0	4.0	101.0	x	x	x
COc1ccc2[nH]c(C)c(CCNCc3cccnc3)c2c1	x	0.0	x	x	x	x	x
O=S(=O)(c1ccc(Cl)cc1)N1CCCCC1c1cccnc1 (stereo not drawn)	130.0*	2.0	1.0	117.0	98.0	-1.0	103.0
C[C@]12CCC3C(CC[C@H]4C[C@@H](O)[C@H](O)C[C@]34C)C1CC[C@@H]2O (stereo partly drawn)	x	4.0	x	x	x	x	x
COC(=O)C1=Nc2ccccc2/C1=C\c1c(O)n(C)c(=O)n(C)c1=O	74.0*[inhibitor]	0.0	-30.0	55.0*[inhibitor]	98.0	-4.0	100.0

Source: PubChem BioAssay (NMMLSC)
